KCNQ2 pot – potentiators of rat KCNQ2 potassium channel. Potassium voltage-gated channel subfamily KQT member 2 (Rattus norvegicus), O88943. B-score at 10 µM. AID 2239, 2010. CHO-K1 KCNQ2, FluxOR thallium flux fluorescence; stronger effect = higher value. actives 0.54% (n = 310,000);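 active = fluorescence ratio B-score at least 3 SD of library B-scores, with initial fluorescence B-score within 3 of them, cut at about 5.3 in these data; same plate scores as AID 2156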;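 also: B-score of peak minus minimum over baseline fluorescence ratio after K+ and Tl+ stimulus; positive B-score means potentiation of KCNQ2 with more thallium influx and brighter signal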
Target sequence (O88943 whole entry, looked up): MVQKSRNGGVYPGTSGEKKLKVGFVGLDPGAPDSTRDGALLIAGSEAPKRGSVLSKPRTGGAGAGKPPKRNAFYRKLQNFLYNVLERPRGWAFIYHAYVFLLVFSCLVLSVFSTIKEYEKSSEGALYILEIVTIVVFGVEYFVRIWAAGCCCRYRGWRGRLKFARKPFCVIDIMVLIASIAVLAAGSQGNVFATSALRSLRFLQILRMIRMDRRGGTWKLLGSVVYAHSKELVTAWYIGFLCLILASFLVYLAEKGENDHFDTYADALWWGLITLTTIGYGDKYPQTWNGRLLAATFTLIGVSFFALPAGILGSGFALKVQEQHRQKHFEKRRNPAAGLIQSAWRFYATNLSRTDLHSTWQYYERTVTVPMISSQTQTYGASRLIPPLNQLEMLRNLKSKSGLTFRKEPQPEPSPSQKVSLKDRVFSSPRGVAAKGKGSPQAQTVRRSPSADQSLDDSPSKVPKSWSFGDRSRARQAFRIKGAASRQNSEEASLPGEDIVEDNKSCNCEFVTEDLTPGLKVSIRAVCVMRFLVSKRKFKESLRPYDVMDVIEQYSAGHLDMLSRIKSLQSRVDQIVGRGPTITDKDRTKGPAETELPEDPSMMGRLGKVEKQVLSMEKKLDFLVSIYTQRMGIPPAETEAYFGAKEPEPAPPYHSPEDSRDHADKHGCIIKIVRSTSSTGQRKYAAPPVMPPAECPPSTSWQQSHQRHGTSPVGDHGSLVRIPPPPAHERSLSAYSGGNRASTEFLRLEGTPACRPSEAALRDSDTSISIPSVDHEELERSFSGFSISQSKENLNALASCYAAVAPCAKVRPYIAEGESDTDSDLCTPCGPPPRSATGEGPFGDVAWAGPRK
KCNQ2 block – rat KCNQ2 potassium channel inhibitors, primary screen, cell-based, CHO-K1, FluxOR thallium flux, B-score. AID 2156, 2009. actives 1.1% (n = 310,000). B-score at 10 µM. 20 min; stronger effect = lower value;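 active = fluorescence ratio B-score at most minus 3 library SDs, with starting brightness B-score within 2 library SDs, cut at about -5.5 in these data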
The depositor's hits bear a star. In the library only some 1.6% were active in any assay of this set; here they are far more common.

CCCOc1cccc(-c2cc(C(=O)N/N=C/c3cccnc3)c3ccccc3n2)c1 was read as KCNQ2 pot -5.83 and KCNQ2 block -5.83*.
For COc1ccc(CCN(C)Cc2cccc3ccccc23)cc1OC the results were KCNQ2 pot 2.12 and KCNQ2 block inactive.
`COc1ccc(NC(=O)c2cccc(N3C(=O)C4CC=C(C)CC4C3=O)c2)c(OC)c1` (configuration not stated) gave KCNQ2 block inactive.
`CC(NC(=O)c1cccs1)c1ccc(Cl)cc1` (configuration not stated) gave KCNQ2 block inactive.
For CCOC(=O)c1nnn(-c2nonc2N)c1CSc1ccccc1 the results were KCNQ2 pot 0.21 and KCNQ2 block inactive.
Cc1ccc(-c2noc(C3CCN(S(C)(=O)=O)CC3)n2)o1 was read as KCNQ2 block inactive.
For Cc1cc(C)c2nc(NNC(=O)c3ccc(S(=O)(=O)N4CCCC(C)C4)cc3)sc2c1 (configuration not stated) the results were KCNQ2 pot 1.81 and KCNQ2 block inactive.
`CCOC(=O)c1cc(C)sc1N1C(=O)C2C3C=CC(C3)C2C1=O` (configuration not stated) gave KCNQ2 pot 0.28 and KCNQ2 block inactive.
O=C(Nc1ccccc1N1CCOCC1)C1(c2ccc(Cl)cc2)CCC1 was read as KCNQ2 pot -6.49 and KCNQ2 block -6.49*.
`CCOc1ccccc1OCC(=O)Nc1ccc(S(=O)(=O)Nc2nc(C)cc(C)n2)cc1` gave KCNQ2 pot 1.99 and KCNQ2 block inactive.
`Cc1cccc(/C=N/n2c(C3CCCCC3)n[nH]c2=S)c1` gave KCNQ2 block inactive.
For O=C(CSC1=NS(=O)(=O)c2cc(F)ccc2N1)NCc1ccc(F)cc1 the results were KCNQ2 block inactive.
`O=C(Cn1cccc1C(=O)c1ccccc1)NCCCc1ccccc1` gave KCNQ2 pot 0.8 and KCNQ2 block inactive.
`COc1ccc(C)cc1NC(=O)CCCNC(=O)Cn1cnc2sc(C)c(C)c2c1=O` gave KCNQ2 block inactive.
`CCOC(=O)C1CCN(C(=O)c2ccc(OCC(=O)Nc3cccc(C(F)(F)F)c3)cc2)CC1` gave KCNQ2 pot -6.49 and KCNQ2 block -6.49*.
For Cc1ccc(C(=O)c2ccc([N+](=O)[O-])cc2)cc1C the results were KCNQ2 pot 5.57* and KCNQ2 block inactive.
Screening O=C(CC1CCCCC1)Nc1ccccc1-c1ccccc1 returned KCNQ2 pot 6.55* and KCNQ2 block inactive.
Screening COc1ccc(S(=O)(=O)N(C(=O)c2ccncc2)c2ccc3oc4c(c3c2)CCCC4)cc1 returned KCNQ2 pot -5.65 and KCNQ2 block -5.65*.
Screening O=C(N[C@@H](Cc1c[nH]c2ccccc12)C(=O)O)c1ccc(Cl)cc1 returned KCNQ2 pot 1 and KCNQ2 block inactive.
For CCN(CC(=O)NCc1ccc(Cl)cc1)C(=O)CSc1ccc(F)cc1 the results were KCNQ2 block inactive.
For Cc1c(Cl)cccc1NC(=O)CSCC(N)=O the results were KCNQ2 block inactive.
For COC(CNC(=O)c1cn(C)c2ccc(S(=O)(=O)N3CCOCC3)cc2c1=O)OC the results were KCNQ2 pot 0.3 and KCNQ2 block inactive.
For O=C1/C(=C2\C(=O)N(Cc3ccc(F)cc3)c3ccccc32)SC(=S)N1CCS(=O)(=O)O the results were KCNQ2 block inactive.
Screening COc1ccc2oc(C(=O)N(C)Cc3ccc4c(c3)OCCO4)c(C)c2c1 returned KCNQ2 pot -6.71 and KCNQ2 block -6.71*.
`COc1ccccc1N1CCN(Cc2nc(N)nc(Nc3ccc(C)c(Cl)c3)n2)CC1` gave KCNQ2 pot 8.89* and KCNQ2 block inactive.
For O=C(NCc1ccc(F)cc1)Nc1ccc(Cl)cc1 the results were KCNQ2 pot 1.39 and KCNQ2 block inactive.
For CCC(=O)c1ccc(OCC(O)CN(CCc2ccccc2)Cc2ccccc2)cc1 (configuration not stated) the results were KCNQ2 pot -7.56 and KCNQ2 block -7.56*.
For Oc1c(Br)cc(Br)cc1C=NCc1ccc(F)cc1 the results were KCNQ2 pot 11.3* and KCNQ2 block inactive.
CCNC1CCS(=O)(=O)C1 (configuration not stated) was read as KCNQ2 block inactive.
CCCn1c(=O)c(C(=O)NCCc2ccc(OC)c(OC)c2)c(O)c2ccccc21 was read as KCNQ2 pot -6.18 and KCNQ2 block -6.18*.
